Assay results: the supplement of paper PMC9925115
“And” between values parts separate entries of the source, which are not always exact repeats. Equal entries are not always repeated.

tested on: FLX1 + dox-induced PRKAR1A G325D; experiment: difference in log2 fold change of viability vs plate median (dox-induced PRKAR1A G325D minus uninduced); higher = compound less effective when PKA is inhibited; details: concentration: not stated (2 or 5 uM); 5 days
Method: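 For each plate a log2 fold change vs the plate median was derived, and the values without dox were subtracted from those with dox, averaged over three biological replicates.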

Structure (SMILES) | difference in log2 fold change of viability
Cc1csc(-c2nnc(Nc3ccc(Oc4ncccc4-c4ccnc(N)n4)cc3)c3ccccc23)c1 | 0.188
O=c1ccc2ccc(O)c(O)c2o1 [Daphnetin] | -0.062
COc1cc2c(Nc3ccc(NC(=O)c4ccccc4)cc3)ncnc2cc1OCCCN1CCOCC1 | 0.301
CCN1CCN(Cc2ccc(C(=O)Nc3ccc(C)c(Oc4ccc5c(c4)CC(=O)N5)c3)cc2C(F)(F)F)CC1 | -0.078
O=c1cc(-c2cccc3c2Sc2ccccc2S3)oc(N2CCOCC2)c1 | 0.329
C[C@]1(O)C[C@@H](c2nc(-c3ccc4ccc(-c5ccccc5)nc4c3)c3c(N)nccn32)C1 [Linsitinib (OSI-906)] | 0.468
C#Cc1cccc(Nc2ncnc3cc4c(cc23)OCCOCCOCCO4)c1 [Icotinib] | -0.163
C=CC(=O)Nc1ccc2ncnc(Nc3cccc(Br)c3)c2c1 | -0.936
CC(=O)Nc1cccc(-n2c(=O)n(C3CC3)c(=O)c3c(Nc4ccc(I)cc4F)n(C)c(=O)c(C)c32)c1 | -0.368
OCCn1cc(-c2ccc3c(c2)CC/C3=N\O)c(-c2ccncc2)n1 | 0.00993
Oc1ccc(-c2nc(-c3ccc(F)cc3)c(-c3ccncc3)[nH]2)cc1 | 0.0143
N#Cc1ccc2[nH]c(O)c(-c3ccc(CN4CCOCC4)cn3)c2c1 | 0.199
Cc1ccc(C(=O)Nc2cccc(C(F)(F)F)c2)cc1Nc1nc(-c2cccnc2)nc2c1cnn2C | 0.868
CNc1nc(Nc2cnn([C@H]3CCN(C4COC4)C[C@@H]3F)c2Cl)ncc1C(F)(F)F | -0.177
CCN1/C(=C/C(C)=O)Sc2ccc(OC)cc21 | -0.074
COc1ccc(-c2nc(N3CCOCC3)c3sc(CN(C)c4ncc(C(=O)NO)cn4)cc3n2)cn1 | 0.159
Nc1nc(N)c(N=O)c(OCC2CCCCC2)n1 | -0.216
N#Cc1c(NC(=O)c2cccc3ccccc23)sc2c1CCCC2 [JNK Inhibitor IX] | 0.317
O=C(NC(NC(=S)Nc1ccc(F)c([N+](=O)[O-])c1)C(Cl)(Cl)Cl)C(c1ccccc1)c1ccccc1 (stereo not given) | 0.101
CNC(=O)c1ccc(C)c(-n2c(C)cc(OCc3ccc(F)cc3F)c(Br)c2=O)c1 | 0.455

Structure (SMILES) | difference in log2 fold change of viability
NC1(Cc2ccc(Cl)cc2)CCN(c2ncnc3[nH]ccc23)CC1 | 0.655
CC(C)(C)c1nc(-c2cccc(NS(=O)(=O)c3c(F)cccc3F)c2F)c(-c2ccnc(N)n2)s1 | 0.264
COc1cc(Nc2ncc(F)c(Nc3ccc4c(n3)NC(=O)C(C)(C)O4)n2)cc(OC)c1OC | -0.353
Cc1cc(Nc2nc(N[C@@H](C)c3ncc(F)cn3)ncc2Cl)[nH]n1 | -1.58
Cc1nc(NC(=O)N2CCC[C@H]2C(N)=O)sc1-c1ccnc(C(C)(C)C(F)(F)F)c1 [Alpelisib (BYL719)] | 0.385
CN(c1ncccc1CNc1nc(Nc2ccc3c(c2)CC(=O)N3)ncc1C(F)(F)F)S(C)(=O)=O | 0.235 and 0.428
N#Cc1c(Oc2ccc(F)c(NC(=O)Cc3cccc(C(F)(F)F)c3)c2)ccc2nc(NC(=O)C3CC3)sc12 | -0.168
CNC(=O)c1cc(Oc2ccc(NC(=O)Nc3cc(C(C)(C)C)nn3-c3ccc4ncccc4c3)c(F)c2)ccn1 [Rebastinib (DCC-2036)] | 0.37
Cc1nc(Nc2cnn(C3CCNCC3)c2)nc2c1N(C)C(=O)c1cc3ccccc3cc1N2C | -0.568
Cc1c(NC(=O)c2ccc(C(C)(C)C)cc2)cccc1-c1cn(C)c(=O)c(Nc2ccc(C(=O)N3CCOCC3)cc2)n1 | 0.119
COC(=O)Nc1ccc(-c2nc(N3CCOCC3)c3cnn(C4CCN(C(=O)OC)CC4)c3n2)cc1 | 0.71
COc1cc2ncnc(Nc3ccc(F)c(Cl)c3)c2cc1OCCCN1CCOCC1 [Gefitinib (ZD1839)] | -0.198
CN1CCN(c2ccc3nc(-c4c(N)c5c(F)cccc5[nH]c4=O)[nH]c3c2)CC1 [Dovitinib (TKI-258) Dilactic Acid] | -0.364
O=C1NC(=O)/C(=C/c2ccc3c(c2)OC(F)(F)O3)S1 | -0.0198
O=C(Nc1c[nH]nc1-c1nc2ccc(CN3CCOCC3)cc2[nH]1)NC1CC1 | 0.115
O=c1ncn2nc(Sc3ccc(F)cc3F)ccc2c1-c1c(Cl)cccc1Cl | 2.06
O=C1NC(=O)C(=Cc2ccc(-c3ccc(F)cc3)o2)S1 (stereo in doubt) | -0.0657
COc1cc(CCc2cc(NC(=O)c3ccc(N4CC(C)NC(C)C4)cc3)n[nH]2)cc(OC)c1 (stereo not given) | -0.468
COc1cc2c(Oc3ccc4[nH]c(C)cc4c3F)ncnc2cc1OCCCN1CCCC1 [Cediranib (AZD2171)] | 0.58
CCn1c(=O)c(-c2ccc(-c3cncs3)cc2Cl)cc2cnc(Nc3ccc(N4CCN(C)CC4)cc3)nc21 | -0.943
